# Experimental data published in PubChem BioAssay (NCATS).
# Records with an inconclusive call do not appear. A call without a number means that no potency is given here. Active and inactive are the calls of the source. Calls follow the shape of the dose curve; as a rule, active = well fitted curve in the direction sought with a large enough effect; inconclusive = small, poorly fitted or top-dose-only effect, or another doubt; inactive = no such curve, though single readings can be large; an effect the other way counts as inactive or inconclusive.
# Assays:
# [1] = target: Furin (Homo sapiens) (UniProt P09958); experiment: Furin counterscreen qHTS for Zika virus inhibitors (AID 1347149); also: nearly all actives have a fitted effect of over 70% in size; also: potency is read from the fitted curve at half-maximal effect
# Chain of Furin (Homo sapiens) (P09958 whole entry, looked up): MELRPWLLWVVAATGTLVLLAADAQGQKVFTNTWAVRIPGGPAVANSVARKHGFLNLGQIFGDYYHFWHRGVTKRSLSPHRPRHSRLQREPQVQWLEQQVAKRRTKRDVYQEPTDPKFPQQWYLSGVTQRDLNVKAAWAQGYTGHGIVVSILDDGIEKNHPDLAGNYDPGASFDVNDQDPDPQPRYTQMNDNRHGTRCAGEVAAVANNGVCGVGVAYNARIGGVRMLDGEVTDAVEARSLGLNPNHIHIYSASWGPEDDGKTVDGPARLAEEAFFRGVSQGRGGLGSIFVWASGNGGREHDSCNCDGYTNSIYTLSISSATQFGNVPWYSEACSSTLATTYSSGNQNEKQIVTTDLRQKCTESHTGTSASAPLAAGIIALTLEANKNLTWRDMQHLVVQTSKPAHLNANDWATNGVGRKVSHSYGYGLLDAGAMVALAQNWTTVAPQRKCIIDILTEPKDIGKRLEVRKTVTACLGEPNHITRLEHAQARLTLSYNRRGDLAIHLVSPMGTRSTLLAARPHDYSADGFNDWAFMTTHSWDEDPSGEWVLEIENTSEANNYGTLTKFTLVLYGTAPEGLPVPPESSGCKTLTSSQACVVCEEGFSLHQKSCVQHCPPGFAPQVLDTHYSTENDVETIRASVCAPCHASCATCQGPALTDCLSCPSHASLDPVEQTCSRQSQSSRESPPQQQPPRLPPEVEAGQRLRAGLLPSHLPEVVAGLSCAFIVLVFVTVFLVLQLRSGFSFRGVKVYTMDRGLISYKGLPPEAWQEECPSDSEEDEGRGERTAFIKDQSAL
# How it was run: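 Fluorogenic cleavage of BOC-RVRR-AMC (2 microM final, Km ~15 µM) was monitored (ex 340, em 450 nm) at 37C after 15 min RT preincubation of 5 nM furin with compounds in HEPES pH 7.0 buffer with CaCl2 and Triton X-100. Percent inhibition was fitted to a 4-parameter Hill curve.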
# [2] = qHTS of pediatric cancer cell lines to identify multiple opportunities for drug repurposing: Primary screen for LAN-5 cells (AID 1347100)
# How it was run: (§1)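 Cells (500-1,000/well) rested 5 h, then received compounds for 48 h; metabolically active cells were measured by CellTiter-Glo luminescence. Final concentrations spanned up to 46 µM (MIPE, 11-point) or 0.59 nM-46 µM (NPC, 8-point) in primary screens, 11-point in follow-ups.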
# [3] = qHTS of pediatric cancer cell lines to identify multiple opportunities for drug repurposing: Primary screen for BT-12 cells (AID 1347101); also: nearly all actives have a fitted effect of over 25% in size
# How it was run: as §1
# [4] = qHTS of pediatric cancer cell lines to identify multiple opportunities for drug repurposing: Primary screen for Rh18 cells (AID 1347102); also: nearly all actives have a fitted effect of over 65% in size
# How it was run: as §1
# [5] = qHTS of pediatric cancer cell lines to identify multiple opportunities for drug repurposing: Primary screen for OHS-50 cells (AID 1347103); also: nearly all actives have a fitted effect of over 40% in size
# How it was run: as §1
# [6] = qHTS of pediatric cancer cell lines to identify multiple opportunities for drug repurposing: Primary screen for RD cells (AID 1347104); also: nearly all actives have a fitted effect of over 55% in size
# How it was run: (§2)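 Luminescence from CellTiter-Glo served as readout of metabolically active cells after 48 h compound exposure. Titrations: MIPE 11-point, from 0.78 nM; NPC 8-point, from 0.59 nM (final). Concentration-response curves came straight from the primary screen.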
# [7] = qHTS of pediatric cancer cell lines to identify multiple opportunities for drug repurposing: Primary screen for MG 63 (6-TG R) cells (AID 1347105); also: nearly all actives have a fitted effect of over 50% in size
# How it was run: as §2
# [8] = qHTS of pediatric cancer cell lines to identify multiple opportunities for drug repurposing: Primary screen for control Hh wild type fibroblast cells (AID 1347106);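 also: series mostly up to about 46 µM; a drop in luminescence marks cytotoxicity and a rise apparent proliferation; nearly all actives have a fitted effect of over 55% in size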
# Text: Drug repurposing or repositioning has been offered as a strategy for drug development in oncology programs. This approach has special potential for childhood cancers and other rare or orphan diseases, where the expected return on new drug development has been a disincentive to pharmaceuticals.
# In this project we exploit the poly-pharmacology of drugs to discover new indications via phenotypic screening of a panel of 19 well-characterized cell lines derived from solid tumors seen in children and adolescents. The goal is to identify approved drugs with previously unrecognized anticancer properties that has the potential to reveal new mechanisms and biological processes involved in carcinogenesis or drug resistance. We employed a titration-based paradigm (quantitative high-throughput screening or qHTS), where all compounds were tested at multiple concentrations for their effect on cell viability. Concentration-response curves (CRCs) were derived directly from the primary screen, and both potency and efficacy values were used to identify compounds with robust bioactivity profiles. We screened the NIH Chemical Genomics Center (NCGC) Pharmaceutical Collection (NPC) and Mechanism Interrogation Plate (MIPE) small molecule collections of approved and investigational compounds against these cell lines; and measured metabolically active cells after 48 hours of compound treatment as a proxy for cell viability.
# Assay Submitter: Nathalia J. Martinez, National Center for Advancing Translational Sciences, National Institutes of Health, Rockville, MD, USA; email: natalia.martinez@nih.gov
# [1] Shen, M et al. Quantitative high-throughput phenotypic screening of pediatric cancer cell lines identifies multiple opportunities for drug repurposing. Oncotarget 2017 Dec 19;9(4):4758-4772. PMID 29435139.
# The cells were obtained from University of North Carolina (UNC), Pediatric Preclinical Testing Program (PPT), and Coriell Institute (CI).
# qHTS cell viability assay:
# Cells were assayed in growth media at a density of 500-1,000 cells/well. Five microliters of cells were dispensed into 1,536-well, white, solid-bottom, TC-treated plates (Greiner Bio One) using a multidrop dispenser and incubated at 37 degrees C, 5% CO2, under a humidified atmosphere for 5 hours. Twenty-three nanoliters of compounds and controls (neutral control DMSO or positive control bortezomib at final concentration of 2.3 µM) were subsequently transferred by Kalypsys pintool. For primary screens, the MIPE collection was tested at 11-point dilutions (final concentrations range from 0.78 nM to 46 µM) and the NPC collection at 8-point dilutions (final concentrations range from 0.59 nM to 46 µM). Compounds tested in follow-up screens were assayed at 11-point dilutions. Cells were incubated for 48 hours, followed by addition of 3 µL of CellTiter-Glo (Promega). After a 15 min incubation at room temperature, samples were analyzed for luminescence intensity using a ViewLux High-throughput CCD imager equipped with clear filters.
# [9] = qHTS of pediatric cancer cell lines to identify multiple opportunities for drug repurposing: Primary screen for Rh30 cells (AID 1347107); also: series mostly up to about 46 µM; nearly all actives have a fitted effect of over 75% in size
# How it was run: as §1
# [10] = qHTS of pediatric cancer cell lines to identify multiple opportunities for drug repurposing: Primary screen for Rh41 cells (AID 1347108);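 also: series mostly up to about 46 µM; luminescence drop marks cytotoxic hits; nearly all actives have a fitted effect of over 70% in size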
# How it was run: as §2
smiles,measurement,setting,value
O=C(Nc1ccc(S(=O)(=O)Nc2nccs2)cc1)C(c1ccccc1)c1ccccc1,Potency,[1],inactive
CCOCCOC(=O)/C=C/c1ccc(OC)cc1,Potency,[2],inactive
same,outcome,[3],inactive
same,outcome,[4],inactive
same,outcome,[5],inactive
same,outcome,[6],inactive
same,outcome,[7],inactive
same,outcome,[8],inactive
same,outcome,[9],inactive
same,outcome,[10],inactive
O=C(O)/C=C/c1ccc(-c2ccc(O)c(C34CC5CC(CC(C5)C3)C4)c2)cc1,Potency,[1],44.1 µM (active)
CC(C)c1cccc2c(-c3ccccc3)cc(-c3ccc(-c4ccc(C(=O)O)cc4)[nH]3)nc12,Potency,[1],39.3 µM (active)
CC1=C(C(=O)OCc2ccccc2)C(c2ccc(-c3ccccc3)cc2)NC(=O)N1CCCCCC(=O)O (stereo not drawn),Potency,[1],39.3 µM (active)
CCc1c(-c2ccccc2)c(-c2ccccc2)nn1-c1ccccc1-c1cccc(OCC(=O)O)c1,Potency,[1],30.4 µM (active)
CCC(C(=O)O)c1ccc(N2Cc3ccccc3C2=O)cc1 (stereo not drawn),Potency,[2],inactive
same,outcome,[3],inactive
same,outcome,[4],inactive
same,outcome,[5],inactive
same,outcome,[6],inactive
same,outcome,[7],inactive
same,outcome,[8],inactive
same,outcome,[9],inactive
same,outcome,[10],inactive
N#CC(c1ccnc(OCc2ccc(CN3CCOCC3)cc2)n1)c1nc2ccccc2s1 (stereo not drawn),Potency,[1],inactive
O=C(O)c1ccccc1NCCc1ccccc1,Potency,[2],inactive
same,outcome,[3],inactive
same,outcome,[4],inactive
same,outcome,[5],inactive
same,outcome,[6],inactive
same,outcome,[7],inactive
same,outcome,[8],inactive
same,outcome,[9],inactive
same,outcome,[10],inactive
Nc1ncnc2c([C@@H]3N[C@H](CO)[C@@H](O)[C@H]3O)c[nH]c12,Potency,[1],inactive
Cc1ccc(N)cc1O,outcome,[7],inactive
same,outcome,[8],inactive
O=C(O)Cc1ccc2oc(-c3ccc(NC(=O)/C=C/c4ccc(Br)cc4)c(F)c3)nc2c1,Potency,[1],55.5 µM (active)
COc1ccc(C(=O)n2c(C)c(Cc3cccc(O[C@@H](C)C(=O)O)c3)c3cc(OC(F)(F)F)ccc32)cc1,Potency,[1],49.4 µM (active)
